From PubChem
Statin myotox sup: suppressors of simvastatin-induced myotoxicity in C2C12 myotubes. ATP luminescence, 48 h; scaled: DMSO 0, geranylgeraniol control 100. rescue of ATP level, % at 7.49 µM. 330,000 compounds, 0.78% hits. AID 602340;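 active = mean ATP rescue above about 67%, or every replicate alone reaching that limit, limit read from the data, passing the limit was not always enough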;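 note: myotubes were challenged with 10 µM simvastatin during compound exposure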
PglD inh: blocks C. jejuni PglD acetyltransferase activity. inhibition, % at 12.5 µM. 360,000 compounds, 0.098% hits. purified PglD enzyme, DTNB colorimetric CoA detection. AID 602405; in the data active = inhibition above about 16%, passing the limit was not always enough
CFTR F508del cor: correctors of CFTR F508del function in bronchial epithelial cells; activity (quench increase), % at 7.58 µM; CFBE cells, YFP halide quenching; stimulated with forskolin plus potentiator P3; % fluorescence drop versus neutral controls; AID 720511; 350,000 compounds, 0.36% hits;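 active = mean added fluorescence quench of at least 8% versus neutral control, with both replicates also reaching 8%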;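 note: cells transiently co-express mutant CFTR-F508del with the halide-sensitive YFP; corrector assay measuring rescue of mutant channel to the surface after 24 h compound exposure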
ARNT TACC3 PPI: disrupts binding between human ARNT and TACC3; AID 623870; 390,000 compounds, 0.66% hits; Q9Y6A5; AlphaScreen His-ARNT PAS-B/GST-TACC3 binding, luminescence; TACC3 fragment carries E629A point mutation; inhibition, % at 9.99 µM;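 active = mean inhibition of replicates at least 50% and at least half of replicates each reaching 50%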;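 note: 0% = complete ARNT plus TACC3 wells and 100% = ARNT alone without TACC3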
Starred values were filed as active, the others as inactive. Most compounds without a hit are left out; they make up all but 1.4% or so of the library.

How did CCOc1ccccc1Nc1ncnc2ccccc12 do in these assays?
Statin myotox sup: 86*; PglD inh: -3; ARNT TACC3 PPI: -3

How did COc1cccc(C(CC(=O)NCc2ccco2)NS(=O)(=O)c2ccc(C)cc2)c1OC (configuration not stated) do in these assays?
Statin myotox sup: 100*; PglD inh: 4; ARNT TACC3 PPI: -6

Results for CO[C@H]1CN(C)C(=O)c2ccc(NC(C)=O)cc2OC[C@H](C)N(C(=O)CC2CC2)C[C@H]1C ?
Statin myotox sup: -2; CFTR F508del cor: -1

What do the screens show for `Oc1ccc(/C=N/NC(=S)Nc2cccnc2)c(O)c1`?
ARNT TACC3 PPI: 65*

What do the screens show for `CCc1ccc(S(=O)(=O)/N=C2\C=C(Nc3ccc(O)cc3)C(=O)c3ccccc32)cc1`?
Statin myotox sup: -773; PglD inh: 1; ARNT TACC3 PPI: 44

What do the screens show for `C/C=C/c1ccc2c(c1)O[C@H](CN(C)C(=O)Nc1cc(F)ccc1F)[C@H](C)CN([C@H](C)CO)S2(=O)=O`?
Statin myotox sup: 4; PglD inh: 2; CFTR F508del cor: 2; ARNT TACC3 PPI: 9

Results for Nc1nc(CN2CCCCCC2)nc(Nc2ccccc2)n1 ?
PglD inh: 0; ARNT TACC3 PPI: 52*

How did CCC(=O)Nc1nnc(-c2ccccn2)o1 do in these assays?
ARNT TACC3 PPI: 48*

What do the screens show for `COc1cc(CNCc2ccccn2)ccc1OCc1ccc(Cl)c(Cl)c1`?
Statin myotox sup: -5; PglD inh: 4; CFTR F508del cor: 0; ARNT TACC3 PPI: 42

Results for CC1Cc2ccccc2N1C(=O)CSc1nnc(Cc2ccccc2)n1CCc1ccccc1 (configuration not stated) ?
Statin myotox sup: 113*; PglD inh: 1; ARNT TACC3 PPI: -3

What do the screens show for `COc1ccc2c3c(n(C)c2c1)[C@H](CO)N(CC1CC1)CC31CCN(S(=O)(=O)c2cn(C)cn2)CC1`?
CFTR F508del cor: 0

How did Fc1c(F)c(F)c(/C=N/NC(=S)Nc2cccnc2)c(F)c1F do in these assays?
Statin myotox sup: -1; CFTR F508del cor: 0; ARNT TACC3 PPI: 0

Results for O=C(Nc1ccccc1F)N1C[C@@H]2[C@H](c3ccccc31)[C@H](CO)N2C(=O)c1ccccn1 ?
Statin myotox sup: -5; PglD inh: 1; CFTR F508del cor: 5; ARNT TACC3 PPI: -8

What do the screens show for `O=C(C1CC1)N1[C@H](CO)[C@@H](c2ccccc2)C12CN(CCC(F)(F)F)C2`?
CFTR F508del cor: -1

What do the screens show for `C[C@@H]1CN([C@@H](C)CO)S(=O)(=O)c2ccc(C#Cc3ccc(F)cc3)cc2O[C@H]1CN(C)C(=O)NC1CCCCC1`?
Statin myotox sup: 36; PglD inh: -2; CFTR F508del cor: 5; ARNT TACC3 PPI: 4

How did Cc1ccc(C(=O)N2CCSCC2)cc1 do in these assays?
Statin myotox sup: 103*; PglD inh: -5; CFTR F508del cor: -1; ARNT TACC3 PPI: -18

How did Cc1cccc(C(=O)Nc2cc(OCc3cccc(F)c3)c(Cl)cc2Cl)c1 do in these assays?
Statin myotox sup: 113*; PglD inh: -3; ARNT TACC3 PPI: -1

What do the screens show for `CCN(CC)CCCNc1ccc2ncn3c4ccc(O)cc4c(=O)c1c23`?
CFTR F508del cor: 20*; ARNT TACC3 PPI: 74*

Results for COc1ccc(S(=O)(=O)N2CCCCC2)cc1NC(=O)c1ccccc1 ?
Statin myotox sup: -9; PglD inh: -2; CFTR F508del cor: -5; ARNT TACC3 PPI: 0

How did COC(=O)C1(C)CCCC2(C)C3CCC(C(C)C)C(CO)C3C(CO)CC12 (configuration not stated) do in these assays?
Statin myotox sup: -1; PglD inh: -5; CFTR F508del cor: 8.0*

Results for C[C@H](CO)N1C[C@H](C)[C@@H](CN(C)S(=O)(=O)c2ccccc2)Oc2ccc(NS(C)(=O)=O)cc2CC1=O ?
Statin myotox sup: -33; PglD inh: 1; CFTR F508del cor: -4; ARNT TACC3 PPI: -7

What do the screens show for `CC1CC(C)CN(Cc2nc(N)nc(Nc3ccccc3)n2)C1` (configuration not stated)?
Statin myotox sup: -1; PglD inh: 4; ARNT TACC3 PPI: 3

How did COc1cc(Br)cc(/C=C/c2ccc3cccc(O)c3n2)c1OC do in these assays?
Statin myotox sup: -14; PglD inh: -4; CFTR F508del cor: 1; ARNT TACC3 PPI: -19

How did Cc1nc2c(C(=O)NCc3ccco3)cnn2c(C)c1Cc1ccc(F)cc1Cl do in these assays?
Statin myotox sup: 42; PglD inh: -2; ARNT TACC3 PPI: 8

Results for O=C(c1cccnc1)N1CC[C@@H]2[C@H](CO)Nc3ccc(C4=CCCCC4)cc3[C@@H]21 ?
CFTR F508del cor: 8.1*

Results for Cc1cc(=O)oc2c(C)c(OCC(=O)N3CCN(c4ccc(F)cc4)CC3)ccc12 ?
Statin myotox sup: -1; PglD inh: 3; CFTR F508del cor: 1; ARNT TACC3 PPI: -1

How did C[C@H](CO)N1C[C@H](C)[C@@H](CN(C)Cc2ccc3c(c2)OCO3)Oc2ccc(NC(=O)C3CC3)cc2C1=O do in these assays?
Statin myotox sup: 4; PglD inh: 4; CFTR F508del cor: -1; ARNT TACC3 PPI: -19

What do the screens show for `COc1ccc(-c2ccc(-c3nc4c(c(=O)[nH]c(=O)n4Cc4ccccc4)n3C)o2)c([N+](=O)[O-])c1`?
Statin myotox sup: -40; PglD inh: -4; ARNT TACC3 PPI: 24*

How did O=C(N/N=C/c1cc2c3c(c1O)CCCN3CCC2)c1ccccc1O do in these assays?
CFTR F508del cor: 8.3*

How did CCOC(=O)CSc1ncc(OC)c(Sc2ccc(OC)cc2)n1 do in these assays?
Statin myotox sup: 1; PglD inh: -1; ARNT TACC3 PPI: -12

Results for Cc1cccc(Cc2c(C)nc3c(C(=O)NCc4ccco4)cnn3c2C)c1 ?
Statin myotox sup: 107*; PglD inh: 4; ARNT TACC3 PPI: 8

What do the screens show for `CCOc1cc(N2CCOCC2)c(OCC)cc1NC(=O)CN1C(=O)NC(C)(C2CC2)C1=O` (configuration not stated)?
CFTR F508del cor: -2; ARNT TACC3 PPI: 1

What do the screens show for `O=C(CCN1C(=O)/C(=C/c2cccs2)SC1=S)Nc1ccccn1`?
CFTR F508del cor: 1; ARNT TACC3 PPI: -2

How did CCS(=O)(=O)C(C)(CCl)C(=O)Nc1ccc(C(=O)OC)cc1 (configuration not stated) do in these assays?
Statin myotox sup: 5; PglD inh: 1; CFTR F508del cor: 2; ARNT TACC3 PPI: active

What do the screens show for `Nc1[nH]c(=O)nc(Nc2ccccc2)c1N=O`?
ARNT TACC3 PPI: 28*

How did O=C(C[C@@H]1C=C[C@@H](NC(=O)CC2CC2)[C@H](CO)O1)NCc1ccccc1 do in these assays?
CFTR F508del cor: -1
